# Test results from PubChem BioAssay AID1159580 (chemical genetic matrix, 2015).
# The campaign covered roughly 5,500 compounds. About 2,000 (36%) were called active. Inconclusive results (about 18%) are left out. This is one part of the list. Unmarked numbers belong to inactive results. Rule as the data show it: active = normalized growth mostly below about 0.91 (no sharp cut-off); inconclusive = no clear call, values can overlap the other calls; inactive = mostly above about 0.92.
# Assay: chemical genetic growth profiling, strain panel (AID 1159580);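 also: tested at 20 µM; growth read once vehicle control cultures reached saturation at 30 °C; 1 = growth at the plate median or of vehicle wells; lower values mean less growth of the strain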
# Conditions: growth OD
# [1] = S. cerevisiae deletion strains, locus YAL013W, strain DEP1, hits give low values
# [2] = S. cerevisiae deletion strains, locus YBR229C, strain ROT2, hits give low values
# [3] = S. cerevisiae deletion strains, locus YDL101C, strain DUN1, hits give low values
# [4] = S. cerevisiae deletion strains, locus YDL134C, strain PPH21, hits give low values
# [5] = S. cerevisiae deletion strains, locus YDR150W, strain NUM1, hits give low values
# [6] = S. cerevisiae deletion strains, locus YEL061C, strain CIN8, hits give low values
# [7] = S. cerevisiae deletion strains, locus YGR078C, strain PAC10, hits give low values
# [8] = S. cerevisiae deletion strains, locus YHR030C, strain SLT2, hits give low values
# [9] = S. cerevisiae deletion strains, locus YHR087W, strain rtc3, hits give low values
# [10] = S. cerevisiae deletion strains, locus YJL187C, strain SWE1, hits give low values
# [11] = S. cerevisiae deletion strains, locus YJR043C, strain POL32, hits give low values
# [12] = S. cerevisiae deletion strains, locus YJR075W, strain HOC1, hits give low values
# [13] = S. cerevisiae deletion strains, locus YLR039C, strain RIC1, hits give low values
# [14] = S. cerevisiae deletion strains, locus YLR058C, strain SHM2 (second series), hits give low values
# [15] = S. cerevisiae deletion strains, locus YLR085C, strain ARP6, hits give low values
# [16] = S. cerevisiae deletion strains, locus YLR262C, strain YPT6, hits give low values
# [17] = S. cerevisiae deletion strains, locus YML094W, strain GIM5, hits give low values
# [18] = S. cerevisiae deletion strains, locus YMR219W, strain ESC1, hits give low values
# [19] = S. cerevisiae deletion strains, locus YMR263W, strain SAP30, hits give low values
# [20] = S. cerevisiae deletion strains, locus YMR307W, strain GAS1, hits give low values
# [21] = S. cerevisiae deletion strains, locus YNL153C, strain GIM3, hits give low values
# [22] = S. cerevisiae deletion strains, locus YNL298W, strain CLA4 (second series), hits give low values
# [23] = S. cerevisiae deletion strains, locus YNL322C, strain KRE1, hits give low values
# [24] = S. cerevisiae deletion strains, locus YNR030W, strain Alg12, hits give low values
# [25] = S. cerevisiae deletion strains, locus YPL055C, strain LGE1, hits give low values
# [26] = S. cerevisiae deletion strains, locus YPL241C, strain CIN2, hits give low values
# [27] = S. cerevisiae deletion strains, locus YPR135W, strain CTF4, hits give low values
# [28] = S. cerevisiae deletion strains, locus YOL006C, strain TOP1, hits give low values
smiles,measurement,setting,value
CC(C)(C)c1ccc(Oc2ncccc2NC(=O)c2ccccc2C(F)(F)F)cc1,normalized growth,[1],0.986
same,normalized growth,[2],1.01
same,normalized growth,[3],1.02
same,normalized growth,[4],0.996
same,normalized growth,[5],1.06
same,normalized growth,[6],1
same,normalized growth,[7],0.992
same,normalized growth,[8],0.934
same,normalized growth,[9],1
same,normalized growth,[10],0.998
same,normalized growth,[11],0.948
same,normalized growth,[12],0.988
same,normalized growth,"S. cerevisiae deletion strains, locus YKL190W, strain CNB1, hits give low values",1
same,normalized growth,[13],0.982
same,normalized growth,[14],0.986
same,normalized growth,[15],0.972
same,normalized growth,[16],0.967
same,normalized growth,[17],1.03
same,normalized growth,[18],0.999
same,normalized growth,[19],1.01
same,normalized growth,[20],0.876
same,normalized growth,[21],1
same,normalized growth,[22],0.987
same,normalized growth,[23],1
same,normalized growth,[24],0.993
same,normalized growth,[25],0.996
same,normalized growth,[26],0.987
same,normalized growth,[27],0.984
COC(=O)c1cccnc1Sc1ccc(C)cc1,normalized growth,[1],0.947
same,normalized growth,[2],0.97
same,normalized growth,"S. cerevisiae deletion strains, locus YCL061C, strain MRC1, hits give low values",0.968
same,normalized growth,[3],0.991
same,normalized growth,[4],0.958
same,normalized growth,[5],0.904
same,normalized growth,[6],0.956
same,normalized growth,[7],0.954
same,normalized growth,[8],0.432 (active)
same,normalized growth,[9],0.974
same,normalized growth,[10],0.967
same,normalized growth,[11],0.95
same,normalized growth,[12],0.989
same,normalized growth,[13],0.913
same,normalized growth,[14],0.966
same,normalized growth,[15],0.666 (active)
same,normalized growth,[16],0.961
same,normalized growth,[17],0.97
same,normalized growth,[18],0.958
same,normalized growth,[19],0.962
same,normalized growth,[20],0.686
same,normalized growth,"S. cerevisiae deletion strains, locus YNL128W, strain TEP1, hits give low values",0.98
same,normalized growth,[21],0.991
same,normalized growth,[22],0.917
same,normalized growth,[23],0.965
same,normalized growth,[24],0.928
same,normalized growth,[28],0.684 (active)
same,normalized growth,[25],0.812
same,normalized growth,[26],0.769 (active)
same,normalized growth,[27],0.61 (active)
same,normalized growth,"S. cerevisiae strains, strain wild type, hits give low values",0.965
Cc1ccc(Sc2ncccc2C(=O)NCC(=O)O)cc1,normalized growth,[1],1.03
same,normalized growth,[2],1.02
same,normalized growth,[3],1.04
same,normalized growth,[4],0.999
same,normalized growth,[5],1.03
same,normalized growth,[6],1.01
same,normalized growth,[7],1.04
same,normalized growth,[8],1.06
same,normalized growth,[9],0.994
same,normalized growth,[11],0.962
same,normalized growth,[12],1.02
same,normalized growth,[13],1
same,normalized growth,[14],1.02
same,normalized growth,[15],1.02
same,normalized growth,[16],1.01
same,normalized growth,[17],0.992
same,normalized growth,[18],1.01
same,normalized growth,[19],1.02
same,normalized growth,[21],1.03
same,normalized growth,[22],1.02
same,normalized growth,[23],1.01
same,normalized growth,[24],1.02
same,normalized growth,[28],1.04
same,normalized growth,[25],1.01
same,normalized growth,[26],0.996
same,normalized growth,[27],1.08
